# DT40 TDP1 no CPT: qHTS for Inhibitors of human tyrosyl-DNA phosphodiesterase 1 (TDP1): qHTS in cells in absence of CPT; DT40 Tdp1-/- hTDP1 cells, no CPT, ATP luminescence, 48 h; Potency, µM (doses to about 46.2 µM), inactives show at the top dose activity change, negative = growth inhibition, hits mostly inhibitors; 15% of 420,000 active; AID 686978, 2013; note: potency is the fitted concentration of half-maximal effect; % is set by controls: 0 for no effect and ±100 for the full control effect; nearly all actives have a fitted effect of over 55% in size
#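 Cells were dispensed at 400 per well, compounds added by pin tool, plates incubated ≥48 hr at 37 °C, then CellTiter-Glo added for 30 min at room temperature before luminescence reading. Line: DT40 Tdp1-/- complemented with hTDP1; camptothecin omitted.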
# D3 antag: D3 dopamine receptor (human) antagonism | max response, negative = inhibition, % | 2.5% of 360,000 active | D3R cells, DiscoveRx beta-arrestin luminescence, antagonist mode; hits give low values; in the data active = max response below about -50%; inconclusive = no clear call, values can overlap the other calls; note: % is set by controls: 0 for no effect and ±100 for the full control effect
# Target sequence (P35462 whole entry, looked up): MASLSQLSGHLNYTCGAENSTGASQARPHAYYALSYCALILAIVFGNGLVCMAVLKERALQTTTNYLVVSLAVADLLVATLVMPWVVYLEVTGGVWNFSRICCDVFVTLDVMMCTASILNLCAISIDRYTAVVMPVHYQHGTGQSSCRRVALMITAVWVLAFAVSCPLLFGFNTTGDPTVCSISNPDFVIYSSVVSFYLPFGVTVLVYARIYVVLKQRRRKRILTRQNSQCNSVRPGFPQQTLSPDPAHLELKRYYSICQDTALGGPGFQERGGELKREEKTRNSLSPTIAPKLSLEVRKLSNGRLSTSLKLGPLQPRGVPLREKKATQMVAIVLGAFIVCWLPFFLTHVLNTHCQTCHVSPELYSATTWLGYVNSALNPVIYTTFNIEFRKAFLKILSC
#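 Cells plated overnight at 1500 cells/well, then exposed to library compounds with dopamine controls for 90 minutes at 37 degrees C. DiscoveRx reagent added for 30–60 minutes at room temperature; luminescence read, quantitative HTS format.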
# IL1B secr inh: inflammasome signaling inhibition, IL-1 beta readout | THP-1 LPS/ATP IL-1B secretion, AlphaLISA, 16 h; hits give low values | activity change, % at 57.5 µM | 4.7% of 360,000 active | AID 743279; in the data active = activity change below about -50%; inconclusive = mostly about -30% to -49%; note: % is set by controls: 0 for no effect and ±100 for the full control effect
#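 THP-1 cells pretreated 1 hr with compounds (up to 57.5 uM final), then stimulated with LPS (250 ng/mL final) plus ATP (1.25 mM final); secreted IL-1B measured by AlphaLISA after 16 hr, decreased signal indicating inhibition.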
# ClpP mod: qHTS Assay for Activators of ClpP. ATP-dependent Clp protease proteolytic subunit (Bacillus subtilis (strain 168)), P80244. purified B. subtilis ClpP, FRET peptide cleavage, 20 min. Potency, µM (titrated, usually from 57.5 µM), for the others: at the top dose activity change, negative = active. 1.9% of 340,000 active; active = well fitted falling curve with a large enough effect; inconclusive = small, poorly fitted or top-dose-only effect; inactive = no such curve, though single readings can be large or run the other way; note: potency is the fitted concentration of half-maximal effect; the source files actives as falling curves though it sought activators and does not explain the sign; nearly all actives have a fitted effect of over 65% in size
# Target sequence (P80244 whole entry, looked up): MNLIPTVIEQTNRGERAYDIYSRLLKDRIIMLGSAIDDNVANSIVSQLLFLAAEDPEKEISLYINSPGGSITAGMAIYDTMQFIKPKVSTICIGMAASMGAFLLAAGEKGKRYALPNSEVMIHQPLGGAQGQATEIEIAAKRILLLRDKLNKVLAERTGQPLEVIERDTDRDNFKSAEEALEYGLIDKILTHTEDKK
#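 ClpP 10 microg/mL final, pH 8 Tris/KCl buffer with BSA, glycerol, Tween-20; compound pinned in; FRET-FV substrate; RT 20 min; Ex320/Em430; ΔFRET vs ADEP 5.8 microM, DMSO, no enzyme.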
# D3 ag: agonists of human D3 dopamine receptor | P35462 | D3R DiscoveRx beta-arrestin cells, luminescence, 90 min | max activation, % | 0.58% of 410,000 active | AID 652048; in the data active = max activation above about 30%; note: 0% is about no effect
#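 Agonist mode: compounds and dopamine controls were applied to plated cells for 90 min at 37 degrees C after an overnight attachment at 1500 cells/well. Luminescent read-out followed 30 - 60 minutes at room temperature with DiscoveRx detection reagent.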
# DT40 TDP1 CPT: DT40-hTDP1 cell growth loss with CPT; chicken DT40 Tdp1-/-;hTDP1 cells + 20 nM CPT, ATP luminescence, 48 h; Potency, µM (highest dose often 46.2 µM), without a hit: at the highest dose activity change, negative = growth inhibition, hits mostly inhibitors; 12% of 420,000 active; AID 686979; note: potency is the fitted concentration of half-maximal effect; % is set by controls: 0 for no effect and ±100 for the full control effect; nearly all actives have a fitted effect of over 55% in size
#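 Chicken DT40 Tdp1-/- cells stably complemented with human TDP1 were seeded at 400 cells/well in medium containing 20 nM camptothecin, exposed to pin-transferred compounds, and grown at 37 °C for at least 48 hr. Viability was read as ATP luminescence.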
# * hit, by the source's call; u = inconclusive; x = not tested or not shown; ! = repeats disagree; [ ] = another dose, or the depositor's remark. A selection: hits, their analogues and other compounds. The true share with any hit is near 21%. Unless noted, calls come from the whole dose curve; as a rule, active = well fitted inhibition curve with a large enough effect; inconclusive = small, poorly fitted or top-dose-only effect; inactive = flat fitted curve, though single readings scatter.
SMILES,DT40 TDP1 no CPT,D3 antag,IL1B secr inh,ClpP mod,D3 ag,DT40 TDP1 CPT
CCOCCCn1c(=NC(=O)c2cccnc2)c(C(=O)OCC)cc2c(=O)n3ccccc3nc21,u,21,-7,20µM*!,8,u
Cc1cccc(C)c1OCc1cc(C(=O)N(Cc2c(C)nn(C)c2C)C2CC2)no1,8.2µM*,20,u,0%,23,13µM*
CN(CCCNC(=O)CSc1cc(=O)n(C)c2ccc(Cl)cc12)Cc1ccccc1,u,4,-54*,x,-3,u
OCCN(Cc1ccccc1)CC(O)COc1ccc(-c2ccccc2)cc1 (configuration not stated),u,19,-76*,2%,-6,29µM*
CC(C)C(=O)Nc1ccc(NC(=O)c2ccc([N+](=O)[O-])cc2Cl)cc1,18µM*,-23,17,0%,-2,u
Cc1ccc([N+](=O)[O-])cc1S(=O)(=O)N(C(=O)c1ccncc1)c1ccc2oc3c(c2c1)CCCC3,-11%,-28,-1,-5%,-25,-15%
CC(=O)Nc1ccc(S(=O)(=O)Nc2cccc(-c3csc(C)n3)c2)cc1,u,23,38,0%,2,21µM*
CCc1cc2cc(C)cc(C)c2nc1Cl,u,11,15,0%,5,5%
O=C(NC1CCCCC1)C(c1ccccc1F)n1c(=O)c(-c2cc3ccccc3[nH]2)nc2ccccc21 (configuration not stated),15µM*,2,65,4%,1,u
CCOc1ccccc1NC(=O)c1cc(SC)ccc1Cl,18µM*,-2,47,x,-5,u
CC(=O)CCc1ccc(OCCCOc2cccc3cccnc23)cc1,u,61,-12,-6%,2,u
COc1cc(-c2cc3n(C)c(C)c(CCC(=O)NCc4ccccc4)c(=O)n3n2)cc(OC)c1OC,-69%,x,x,-10%,8,15µM*
CC(C)CN(C(=O)CSc1nnc(-c2cccs2)n1N)c1c(N)n(Cc2ccccc2)c(=O)[nH]c1=O,8%,15,5,2%,3,-3%
Cc1cc(C(F)(F)F)c(C#N)c(N2CCOCC2)n1,u,9,-13,-3%,-1,u
Cc1ccc(S(=O)(=O)NNC(=O)c2cnn(-c3ccccc3)c2-n2cccc2)cc1,1.5µM*,15,-3,-1%,0,1.6µM*
O=C(NC1=NCCS1)c1cc(-c2ccc(F)cc2)nc2ccccc12,u,-9,-73*,-3%,-5,u
COc1cccc(CNC(=O)c2ccccc2N)c1,-11%,0,10,5.6µM*,3,-3%
COc1ccc(C(CNC(=O)c2ccc(S(=O)(=O)N(C)C)cc2)N(C)C)cc1 (configuration not stated),-18%,-10,-10,x,0,-3%
COc1ccc(-c2cccc3c2OC(CNC(=O)c2ccc4c(c2)OCO4)C3)nn1 (configuration not stated),-16%,x,x,x,x,17%[9.04 µM]
Cc1cc(Br)c(NC(=O)Cn2c([N+](=O)[O-])cnc2C)cc1C,-3%,-22,-10,-1%,-2,-28%
Cc1cc(C)c(C#N)c(N2CCN(CCOc3ccc(Cl)cc3)CC2)n1,-21%,-78*,-24,u,-24,-26%
CCCCc1nn2c(=O)cc(COC(=O)c3cccc(NC(=O)CCc4ccccc4)c3)nc2s1,-9%,x,x,0%,-12,-10%
CCCCc1ccc(NC(=S)NCCc2ccc(F)cc2)cc1,u,u,-110*,x,-15,u
CCn1c(/N=C/c2ccc(OC)cc2O)nc2ccccc21,7%,3,21,-3%,6,12%
COc1ccccc1-c1cnc(C(O)c2ccc(Cl)cc2)[nH]1 (configuration not stated),-20%,-8,27,-2%,-3,-19%
SMILES,DT40 TDP1 no CPT,D3 antag,IL1B secr inh,ClpP mod,D3 ag,DT40 TDP1 CPT
O=C(c1cnccn1)N1CCC2(CC1)CCN(c1ccccn1)CC2,-7%,x,x,x,x,2%
C=CCSc1nc2ccccc2n2cnnc12,u,7,-10,-1%,0,u
COC(=O)CSc1nc(-c2ccc(C)cc2)c2c(c1C#N)CCCC2,-14%,55,0,28µM*,-2,-19%
Cc1noc(/C=C/c2ccccc2F)c1S(=O)(=O)N1CCC(C(=O)N(C)Cc2ccco2)CC1,u,x,x,-30%,2,u
Cc1cc(O)c(C(c2cccc(F)c2)N2CCN(c3ccccc3)CC2)c(=O)n1Cc1ccco1 (configuration not stated),-17%,x,x,-2%,-16,-24%
Cc1cn(C2OC(COC(=O)c3ccccc3)C(OC(=O)c3ccccc3)C2OC(=O)c2ccccc2)c(=O)[nH]c1=O (configuration not stated),u,7,-15,-1%,15,23µM*
CCc1ccc(NC(=O)C(C)OC(=O)c2ccc(NS(=O)(=O)c3ccc(C)c([N+](=O)[O-])c3)cc2)cc1 (configuration not stated),u,-53*,-77*,-1%,-22,u
COc1cc2c(-c3ccc4[nH]ccc4c3)c(-c3ccc(C#N)cc3)oc(=O)c2cc1OC,5.8µM*,0,9,4%,8,15µM*
CC(C(=O)N1CCc2ccccc21)N1CCN(Cc2ccc(Cl)cc2)CC1 (configuration not stated),-27%,-25,-3,x,-14,2%
CN(c1ccccc1)S(=O)(=O)c1cccc(NC(=O)COC(=O)C2CCCCC2)c1,39%,9,-10,-1%,-3,-19%
Cc1cc(NC(c2cccnc2)c2c(C)[nH]c3ccccc23)no1 (configuration not stated),u,-8,5,-3%,-4,u
Cc1ccc(-c2ccccc2NC(=O)CCl)o1,21µM*,0,-59*,-3%,-6,15µM*
Cc1sc2ncnc(N3CCC(C(=O)Nc4ccc(Cl)c(Cl)c4)CC3)c2c1C,u,44,-7,-16%,3,u

# Screening results: PubChem BioAssay, National Center for Advancing Translational Sciences (NCATS)
